# Assay results published in publication PMC7826789 (International Journal of Molecular Sciences, 2021).
# How the values were obtained:
# [1] = test system: JNK3
# [2] = test system: LATS1
# [3] = test system: LCK
# [4] = test system: LYN
# [5] = test system: LIMK2
# [6] = test system: LOK
# [7] = test system: MAP2K3
# [8] = test system: MAP2K4
# [9] = test system: MAP3K11
# [10] = test system: MAP3K19
# [11] = test system: MAP3K2
# [12] = test system: MAP3K5
# [13] = test system: MAP4K2
# [14] = test system: MAP4K4
# [15] = test system: MAPK11
smiles,measurement,setting,value
Cc1cc(NC(=O)c2cccc(NC(=O)/C=C/CN(C)C)c2)ccc1Nc1nccc(-c2cccnc2)n1 [JNK-IN-7],Kinases covered,[1],JNK3
O=C(O)/C=C/C(=O)O.OCCCNc1nccc(-c2c(-c3ccc(F)cc3)nn3cc(C(F)(F)F)ccc23)n1 [GW569293E],Kinases covered,[2],LATS1
COc1cc2ncnc(Nc3cccc(Cl)c3F)c2cc1O[C@H]1CC[C@H]([C@@H]2NCCNC2=O)CC1 [BI00133844],Kinases covered,[3],LCK
same,Kinases covered,[4],LYN
COc1cc(-c2cncc(-c3cnn(C4CCNCC4)c3)c2)cc(OC)c1OC [K05908],Kinases covered,[3],LCK
CCCCN(Cc1ccccc1)C(=O)c1ccc(S(=O)(=O)Nc2ccccc2)cc1 [TH257],Kinases covered,[5],LIMK2
COc1cc2ncnc(Nc3ccc(F)c(Cl)c3)c2cc1O[C@H]1CC[C@H](N)CC1 [BIBW3133BS],Kinases covered,[6],LOK
Nc1nccc(-c2c(-c3ccc(F)cc3)ncn2CCCN2CCOCC2)n1 [SB-216385],Kinases covered,[7],MAP2K3
same,Kinases covered,[8],MAP2K4
CN(C)C/C=C/C(=O)Nc1ccc(C(=O)Nc2cccc(Nc3ncc(Cl)c(-c4c[nH]c5ccccc45)n3)c2)cc1 [THZ1],Kinases covered,[9],MAP3K11
CCn1c(-c2nonc2N)nc2ccccc21 [SB-693162],Kinases covered,[10],MAP3K19
Cc1cccc(CC(=O)N2CCc3c2ccc(-c2cn(C)c4ncnc(N)c24)c3F)n1 [GSK2656157],Kinases covered,[11],MAP3K2
CC(C)(C)c1ccc(C(=O)Nc2cn3cc(-c4cccnc4)ccc3n2)cc1 [TPKI-58],Kinases covered,[12],MAP3K5
Cc1cc(-c2ccc3c(c2)CC[C@@H](N[C@@H](C)c2ccccc2)C3)cnc1N [GW412617],Kinases covered,[13],MAP4K2
Cl.O=C1Nc2ccc(-c3cccnc3)cc2C1=Cc1cc(Br)c(O)c(Br)c1 [GW429374A],Kinases covered,[14],MAP4K4
Cc1ccc(C(=O)NCC(N)=O)cc1-n1c(C)cc(OCc2ccc(F)cc2F)c(Br)c1=O [PFE-PKIS 1],Kinases covered,[15],MAPK11
COCCNC(=O)c1ccc(-c2cc(C(=O)NC3CC3)cc(F)c2C)cc1 [GW868318],Kinases covered,[15],MAPK11
